PubChem BioAssay (Tox21)
A number with no mark means an inactive call. Inconclusive results are not listed. A call without a number means that no potency is given here. Activity calls are given as the source filed them. Unless noted, calls follow the shape of the dose curve; as a rule, active = well fitted curve in the direction sought with a large enough effect in the repeat runs; inconclusive = weak or mixed curves; inactive = no such curve, though single readings can be large; an effect the other way counts as inactive or inconclusive.

How the values were obtained:
[1] = qHTS RealTime-Glo MT Cell Viability Assay in HEK293 cells - 24 hour (AID 1224886); also: top concentration of the series differs between compounds; nearly all actives have a fitted effect of over 50% in size
In short: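 Reads taken at 0, 8, 16, 24, 32 and 40 h from the same wells. HEK293 cells (600/well) carried RealTime-Glo reagents from seeding, with compound added after a 5 h settle at 37 C.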

[2] = qHTS RealTime-Glo MT Cell Viability Assay in HEK293 cells - 8 hour (AID 1224887); also: top concentration of the series differs between compounds; nearly all actives have a fitted effect of over 50% in size
In short: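 Kinetic, non-lysing viability readout. Seed HEK293 (600/well) with reagent, incubate 5 h at 37 C/5% CO2, pin 23 nL compound in DMSO, incubate at 37 C, read luminescence at 0, 8, 16, 24, 32, 40 h.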

[3] = qHTS RealTime-Glo MT Cell Viability Assay in HepG2 cells - 0 hour (AID 1224889); also: nearly all actives have a fitted effect of over 50% in size
In short: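 HepG2 suspension premixed with RealTime-Glo reagents is plated at 600 cells per well and left 5 h at 37 C/5% CO2. Compounds in DMSO then go in, and bioluminescence reflecting viable cell number is recorded over 40 h.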

[4] = qHTS assay to identify small molecule antagonists of the estrogen receptor alpha (ER-alpha) signaling pathway using the BG1 cell line in the presence of 0.1 nM 17-beta-estradiol - cell viability counter screen (AID 1259241); also: nearly all actives have a fitted effect of over 40% in size
In short: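 Viability in VM7Luc4E2 cells after 22 hr compound exposure under 0.1 nM 17beta-estradiol stimulation, by CellTiter-Fluor.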

[5] = qHTS assay to identify small molecule antagonists of the androgen receptor (AR) signaling pathway using the MDA cell line in the presence of 0.5 nM R1881 - cell viability counter screen (AID 1259242); also: nearly all actives have a fitted effect of over 45% in size
In short: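 Cells seeded at 3,000/well and allowed 5 hr at 37C, 0% CO2 before compound transfer and R1881 (0.5 nM final) addition; 16 hr later, live-cell protease fluorescence indicated cytotoxicity.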

[6] = molecular target: Estrogen receptor (Homo sapiens) (UniProt P03372); assay: qHTS assay to identify small molecule antagonists of the estrogen receptor alpha (ER-alpha) signaling pathway using the BG1 cell line in the presence of 0.1 nM 17-beta-estradiol (AID 1259244); also: nearly all actives have a fitted effect of over 50% in size
Estrogen receptor (Homo sapiens), sequence (P03372 whole entry, looked up): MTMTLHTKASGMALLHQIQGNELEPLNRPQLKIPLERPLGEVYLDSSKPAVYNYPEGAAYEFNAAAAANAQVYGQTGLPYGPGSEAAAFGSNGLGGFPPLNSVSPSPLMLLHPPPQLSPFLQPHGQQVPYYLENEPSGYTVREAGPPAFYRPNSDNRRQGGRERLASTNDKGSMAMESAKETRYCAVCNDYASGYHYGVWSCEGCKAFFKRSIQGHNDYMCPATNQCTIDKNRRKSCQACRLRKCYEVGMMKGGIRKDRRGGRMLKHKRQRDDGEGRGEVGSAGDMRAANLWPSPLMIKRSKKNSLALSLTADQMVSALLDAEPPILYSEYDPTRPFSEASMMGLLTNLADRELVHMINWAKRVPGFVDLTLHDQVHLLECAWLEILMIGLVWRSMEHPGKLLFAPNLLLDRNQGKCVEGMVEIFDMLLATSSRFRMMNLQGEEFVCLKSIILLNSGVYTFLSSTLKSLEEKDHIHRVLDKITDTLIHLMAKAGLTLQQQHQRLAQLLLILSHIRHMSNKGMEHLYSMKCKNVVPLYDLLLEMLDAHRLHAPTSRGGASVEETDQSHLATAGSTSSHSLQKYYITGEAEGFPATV
In short: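 Luciferase signal from VM7Luc4E2 ERE-reporter cells, co-dosed with test compound and 0.1 nM final 17beta-estradiol for 22 h, read with ONE-Glo.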

[7] = qHTS assay to identify small molecule HDAC inhibitors (AID 1259364);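 also: wild-type HCT-116 cells with endogenous class I/II HDAC activity; top concentration of the series differs between compounds; nearly all actives have a fitted effect of over 45% in size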
In short: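 HCT-116 wt cells, 1,500/well, overnight attach. Compounds (DMSO) 2 h, 37 °C. HDAC-Glo I/II, 30 min RT. Luminescence.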

[8] = qHTS assay to identify small molecule HDAC inhibitors - cell viability counter screen (AID 1259365)
In short: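 Cytotoxicity was gauged in wild-type HCT-116 cells after a brief 2hr treatment with DMSO-dissolved compounds at 37C and 5% CO2, using CellTiter-Glo luminescence developed for 30min at room temperature.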

[9] = qHTS assay to identify small molecule agonists of the sonic hedgehog signaling (Shh) pathway - cell viability counter screen (AID 1259366); also: nearly all actives have a fitted effect of over 50% in size
In short: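 Stable Gli1-Luc NIH/3T3 clone, 2,000 cells/well. Compound exposure 24hr at 37C. Read-out: CellTiter-Fluor fluorescence.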

[10] = qHTS assay to identify small molecule antagonists of the sonic hedgehog signaling (Shh) pathway - cell viability counter screen (AID 1259367); also: nearly all actives have a fitted effect of over 55% in size
In short: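 Conditioned medium drove Shh signaling in 3T3 Gli1-Luc cells exposed to compounds at 37C and 5% CO2. Viability was determined from CellTiter-Fluor fluorescence, with reagent incubated 1 hr after 23 hr of treatment.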

[11] = qHTS assay to identify small molecule antagonists of the sonic hedgehog signaling (Shh) pathway (AID 1259369; calls by dose curve; also: nearly all actives have a fitted effect of over 45% in size; also: potency is read from the fitted curve at half-maximal effect)
In short: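 Read-out is luminescence from a firefly luciferase gene controlled by the Gli1 response element, in 3T3Gli1-Luc cells pre-incubated 4hr then exposed to compounds and conditioned medium for 24hr.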

[12] = molecular target: Estrogen receptor beta (Homo sapiens) (UniProt Q92731); assay: qHTS assay to identify small molecule agonists of the estrogen receptor beta (ER-beta) signaling pathway (AID 1259377; active = well fitted activation curve with a large enough effect in the signal ratio in the repeat runs, not every such curve was filed as active; the % refers to the signal ratio)
Estrogen receptor beta (Homo sapiens), sequence (Q92731 whole entry, looked up): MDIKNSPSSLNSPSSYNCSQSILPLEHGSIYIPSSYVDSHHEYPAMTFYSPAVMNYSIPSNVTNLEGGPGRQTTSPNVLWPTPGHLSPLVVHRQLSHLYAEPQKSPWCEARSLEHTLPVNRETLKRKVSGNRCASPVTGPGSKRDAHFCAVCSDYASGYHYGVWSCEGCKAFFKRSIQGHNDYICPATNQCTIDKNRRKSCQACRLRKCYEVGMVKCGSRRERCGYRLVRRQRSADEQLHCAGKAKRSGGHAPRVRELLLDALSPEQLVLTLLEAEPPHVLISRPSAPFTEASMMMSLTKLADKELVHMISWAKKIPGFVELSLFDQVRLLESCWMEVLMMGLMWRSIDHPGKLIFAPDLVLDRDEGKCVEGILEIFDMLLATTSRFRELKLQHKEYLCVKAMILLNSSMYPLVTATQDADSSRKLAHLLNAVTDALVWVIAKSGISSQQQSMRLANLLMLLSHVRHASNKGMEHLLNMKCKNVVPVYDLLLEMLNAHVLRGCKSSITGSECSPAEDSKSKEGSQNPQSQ
In short: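 Measured by fluorescence intensity from a B/G FRET beta-lactamase substrate (2 h, room temperature) in ER-beta-UAS-bla HEK293T cells treated with DMSO-dissolved compounds for 16 hr at 37C and 5% CO2.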

[13] = qHTS assay to identify small molecule agonists of the androgen receptor (AR) signaling pathway in the presence of an antagonist - cell viability counter screen (AID 1259379);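 also: MDA-kb2 human breast cancer cells carrying an MMTV luciferase reporter; series mostly up to about 92 µM; nearly all actives have a fitted effect of over 25% in size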
In short: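 Each compound was tested at 15 concentrations on MDA-kb2 cells in the presence of 3.0uM nilutamide. Viability was measured by CellTiter-Fluor fluorescence after a 16 hr incubation at 37C in a CO2-free atmosphere.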

[14] = qHTS assay to identify small molecule agonists of the estrogen receptor beta (ER-beta) signaling pathway - cell viability counter screen (AID 1259380); also: nearly all actives have a fitted effect of over 30% in size
In short: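 Compounds dissolved in DMSO were pin-transferred onto ER-beta-UAS-bla HEK293T cells that had settled 6 hr, and exposure ran 16 hr at 37C. Following the reporter read, CellTiter-Glo luminescence after 30 min at room temperature indicated cytotoxicity.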

[15] = qHTS assay to identify small molecule agonists of the sonic hedgehog signaling (Shh) pathway (AID 1259368; calls by dose curve;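 also: NIH/3T3-derived 3T3Gli1-Luc cells carrying a stable Gli1-driven firefly luciferase reporter; series mostly up to about 92 µM; nearly all actives have a fitted effect of over 15% in size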)
In short: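 Following a 24 hr incubation with DMSO-dissolved compounds at 37 C, 5% CO2, Gli1-Luc NIH/3T3-derived cells received luciferase reagent for 30 min at room temperature prior to luminescence measurement.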

[16] = molecular target: Estrogen receptor beta (Homo sapiens) (UniProt Q92731); assay: qHTS assay to identify small molecule antagonists of the estrogen receptor beta (ER-beta) signaling pathway (AID 1259378; active = well fitted inhibition curve with a large enough effect in the signal ratio in the repeat runs, not every such curve was filed as active; the % refers to the signal ratio)
In short: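 ER-beta-UAS-bla HEK293T (GripTite) cells in 2% charcoal-stripped FBS medium were preincubated 6 hr at 37C, dosed with compound, then stimulated with 1 nM E2 (final) for 16 hr; beta-lactamase reporter read by B/G FRET fluorescence after 2 hr substrate loading.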

[17] = A CellTox Green Cytotoxicity Assay to monitor cytotoxicity in HepG2 cells - 8 hour (AID 1224890); also: nearly all actives have a fitted effect of over 45% in size
In short: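 Cytotoxicity was tracked as dead-cell DNA fluorescence in HepG2 cells treated with test compounds at 37 C; each time-point value comes from one kinetic series spanning 0, 8, 16, 24, 32 and 40 h.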

[18] = A CellTox Green Cytotoxicity Assay to monitor cytotoxicity in HEK293 cells - 16 hour (AID 1224888); also: nearly all actives have a fitted effect of over 35% in size
In short: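 Real-time, in one plate: 600 HEK293 cells/well with dead-cell DNA dye, pinned compound after 5 h, 37 C incubation over 40 h; viable cells give no appreciable fluorescence.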

[19] = molecular target: Androgen receptor (Homo sapiens) (UniProt P10275); assay: qHTS assay to identify small molecule antagonists of the androgen receptor (AR) signaling pathway using the MDA cell line in the presence of 0.5 nM R1881 (AID 1259243); also: nearly all actives have a fitted effect of over 50% in size
Androgen receptor (Homo sapiens), sequence (P10275 whole entry, looked up): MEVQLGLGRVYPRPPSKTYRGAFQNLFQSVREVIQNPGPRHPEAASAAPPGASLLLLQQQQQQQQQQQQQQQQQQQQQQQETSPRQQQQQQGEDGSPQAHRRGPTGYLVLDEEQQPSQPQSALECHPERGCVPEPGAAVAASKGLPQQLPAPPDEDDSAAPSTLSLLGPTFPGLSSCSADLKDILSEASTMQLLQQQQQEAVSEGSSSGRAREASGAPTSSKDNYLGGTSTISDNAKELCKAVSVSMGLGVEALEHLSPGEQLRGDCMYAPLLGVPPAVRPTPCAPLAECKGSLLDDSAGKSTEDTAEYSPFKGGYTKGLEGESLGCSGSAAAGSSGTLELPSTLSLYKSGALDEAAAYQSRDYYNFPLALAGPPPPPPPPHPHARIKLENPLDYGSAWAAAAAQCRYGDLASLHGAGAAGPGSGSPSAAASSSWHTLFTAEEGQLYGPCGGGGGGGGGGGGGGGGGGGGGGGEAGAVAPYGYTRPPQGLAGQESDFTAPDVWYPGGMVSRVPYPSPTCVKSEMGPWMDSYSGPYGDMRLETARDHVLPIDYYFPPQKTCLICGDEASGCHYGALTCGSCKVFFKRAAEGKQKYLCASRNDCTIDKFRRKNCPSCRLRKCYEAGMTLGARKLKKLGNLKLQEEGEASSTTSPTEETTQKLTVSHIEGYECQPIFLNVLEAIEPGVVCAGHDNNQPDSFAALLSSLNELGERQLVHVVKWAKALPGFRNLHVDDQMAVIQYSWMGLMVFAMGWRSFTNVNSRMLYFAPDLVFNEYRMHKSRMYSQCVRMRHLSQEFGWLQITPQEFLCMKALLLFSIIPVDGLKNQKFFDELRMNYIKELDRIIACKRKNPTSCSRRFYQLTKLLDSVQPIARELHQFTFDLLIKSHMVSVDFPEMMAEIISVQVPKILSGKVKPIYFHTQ
In short: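 Luminescence from an AR/GR-responsive MMTV-luciferase construct in MDA-kb2 breast carcinoma cells, read 30 min after ONE-Glo, following 16 hr co-treatment with compounds and 0.5 nM R1881.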

## CNC(=O)C(c1ccccc1)c1ccccc1
[1]
  Potency: inactive
[2]
  Potency: inactive
[3]
  Potency: inactive
[4]
  Potency: inactive
[5]
  Potency: inactive
[6]
  Potency: inactive
[7]
  Potency: inactive
[8]
  outcome: inactive
[9]
  Potency: inactive
[10]
  Potency: inactive
[11]
  Potency: inactive
[12]
  Potency: inactive
[13]
  Potency: inactive
[14]
  outcome: inactive

## CC1=CC[C@H](CC=O)C1(C)C
[1]
  Potency: inactive
[2]
  Potency: inactive
[3]
  Potency: inactive
[4]
  Potency: inactive
[5]
  Potency: inactive
[6]
  Potency: inactive
[7]
  Potency: inactive
[8]
  outcome: inactive
[9]
  Potency: inactive
[15]
  outcome: inactive
[11]
  Potency: inactive
[12]
  Potency: inactive
[16]
  outcome: inactive
[13]
  Potency: inactive
[14]
  outcome: inactive

## O=CO
[1]
  activity change, negative = cytotoxicity: 1.22% [at 6.97 µM]
[2]
  activity change, negative = cytotoxicity: 8.18% [at 6.97 µM]
[3]
  activity change, negative = cytotoxicity: -14.6% [at 6.97 µM]
[17]
  cytotoxicity increase: -4.28% [at 6.97 µM]
[4]
  activity change, negative = cytotoxicity: -0.2% [at 8.39 µM]
[5]
  viability change, negative = cytotoxic: 2.31% [at 8.39 µM]
[7]
  activity change, negative = inhibition: -0.333% [at 8.39 µM]
[8]
  activity change, negative = cytotoxicity: -1.28% [at 8.39 µM]
[9]
  viability change, negative = cytotoxic: 5.23% [at 8.39 µM]
[10]
  viability change, negative = cytotoxic: 1.7% [at 8.39 µM]
[15]
  activity change: -0.175% [at 8.39 µM]
[11]
  activity change, negative = inhibition: 8.06% [at 8.39 µM]
[13]
  activity change, negative = cytotoxicity: 0.727% [at 8.39 µM]
[14]
  activity change, negative = cytotoxicity: 0.536% [at 8.39 µM]

## CCOC(=O)CC(CC(=O)OCC)(OC(C)=O)C(=O)OCC
[1]
  Potency: inactive
[2]
  Potency: inactive
[17]
  Potency: inactive
[4]
  Potency: inactive
[5]
  Potency: inactive
[7]
  Potency: inactive
[9]
  Potency: inactive
[10]
  Potency: inactive
[11]
  Potency: inactive
[16]
  outcome: inactive
[13]
  Potency: inactive
[14]
  outcome: inactive

## Oc1ccccc1Cc1ccccc1O
[18]
  Potency: inactive
[4]
  Potency: inactive
[5]
  Potency: inactive
[6]
  Potency: inactive
[7]
  Potency: inactive
[8]
  outcome: inactive
[9]
  Potency: inactive
[10]
  Potency: inactive
[15]
  outcome: inactive
[11]
  Potency: 30.6 µM (active)

## CC(=O)c1ccc2c(c1)CCCC2
[2]
  Potency: inactive
[18]
  Potency: inactive
[3]
  Potency: inactive
[17]
  Potency: inactive
[4]
  Potency: inactive
[6]
  Potency: inactive
[7]
  Potency: inactive
[8]
  outcome: inactive
[9]
  Potency: inactive
[10]
  Potency: inactive
[15]
  outcome: inactive
[11]
  Potency: inactive
[12]
  Potency: inactive
[16]
  outcome: inactive
[13]
  Potency: inactive
[14]
  outcome: inactive

## CCCCCCCCCOCC1CO1 (stereo unspecified)
[2]
  Potency: inactive
[18]
  Potency: inactive
[3]
  Potency: inactive
[17]
  Potency: inactive
[4]
  Potency: inactive
[5]
  Potency: inactive
[8]
  outcome: inactive
[9]
  Potency: inactive
[10]
  Potency: inactive
[15]
  outcome: inactive
[11]
  Potency: inactive
[12]
  Potency: inactive
[16]
  outcome: inactive
[13]
  Potency: inactive
[14]
  outcome: inactive

## C=C(C)[C@@H]1CC[C@@H](C)C[C@@H]1O
[2]
  Potency: inactive
[3]
  Potency: inactive
[17]
  Potency: inactive
[4]
  Potency: inactive
[5]
  Potency: inactive
[7]
  Potency: inactive
[8]
  outcome: inactive
[9]
  Potency: inactive
[10]
  Potency: inactive
[15]
  outcome: inactive
[11]
  Potency: inactive
[13]
  Potency: inactive
[14]
  outcome: inactive

## C1=C\CC/C=C\CC/1
[2]
  Potency: inactive
[18]
  Potency: inactive
[3]
  Potency: inactive
[17]
  Potency: inactive
[4]
  Potency: inactive
[6]
  Potency: inactive
[8]
  outcome: inactive
[9]
  Potency: inactive
[10]
  Potency: inactive
[15]
  outcome: inactive
[11]
  Potency: inactive
[14]
  outcome: inactive

## CNCc1ccccc1
[2]
  Potency: inactive
[18]
  Potency: inactive
[3]
  Potency: inactive
[17]
  Potency: inactive
[4]
  Potency: inactive
[7]
  Potency: inactive
[8]
  outcome: inactive
[9]
  Potency: inactive
[10]
  Potency: inactive
[15]
  outcome: inactive
[11]
  Potency: inactive
[13]
  Potency: inactive
[14]
  outcome: inactive

## CCC(C)(C)C1CCC(=O)CC1
[2]
  Potency: inactive
[17]
  Potency: inactive
[4]
  Potency: inactive
[5]
  Potency: inactive
[19]
  outcome: inactive
[7]
  Potency: inactive
[8]
  outcome: inactive
[9]
  Potency: inactive
[10]
  Potency: inactive
[15]
  outcome: inactive
[11]
  Potency: inactive
[14]
  outcome: inactive
